We go through 13 molecules from PubChem BioAssay (NCATS).

Active and inactive are the calls of the source. Calls come from the whole dose curve; as a rule, active = well fitted curve in the direction sought with a large enough effect; inconclusive = small, poorly fitted or top-dose-only effect, or another doubt; inactive = no such curve, though single readings can be large or run the other way. Peptide text beside a SMILES is read from it.

A short description of this assay: Cellular Toxicity (caspase-3) BJ (AID 658). The conditions noted are these: BJ fibroblasts, luminescence, normalized: DMSO 0%, staurosporine 100%; series mostly up to 91.7 µM. The text has this: NIH Chemical Genomics Center [NCGC]
NIH Molecular Libraries Screening Centers Network [MLSCN]
National Institutes of Environmental Health Sciences [NIEHS]
National Toxicology Program [NTP]
We have developed a 1536-well cell-based assay for quantitative high throughput screening (qHTS) against a number of cell lines to determine in vitro caspase 3/7 activity of small molecules. This particular assay uses BJ cell line which is derived from normal human foreskin fibroblast.
NCGC Assay Protocol Summary:
The Caspase-Glo 3/7 assay (Promega) is a homogeneous method to measure caspase-3 and caspase-7 activities in cultured cells. The quantitation of caspase 3/7 activity is based on the cleavage of a peptide-aminoluciferin substrate. After caspase cleaves the substrate the free aminoluciferin is liberated and serves as the substrate of luciferase, which generates the light. The luminescent signal is proportional to amount of caspase 3/7 activity present.
Using the Caspase-Glo 3/7 assay, the amount of caspase 3/7 activity was measured in the BJ cell line with complete culture medium following compound treatment for 16 hours. The assay was performed in opaque white 1536-well plates. In the screen, staurosporine and tamoxifen were used as positive controls. Library compounds were measured for their ability to cause the activation of caspase 3/7 in the cell line, as reflected by an increase in luminescence signal, in a concentration-dependent manner. Data were normalized to the controls for basal activity (DMSO only) and 100% stimulation (10 uM staurosporine). AC50 values were determined from concentration-response data modeled with the standard Hill equation.
qHTS protocol for caspase 3/7 assay in the BJ cells
[Step] [Parameter] [Value] [Description]
1. Reagent; 5 uL; 1000 the BJ cells/well
2. Time; 5 hr; 37 °C incubation
4. Controls; 23 nL; Tamoxifen 0.23 uM to 100 uM & staurosporine 1.4 pM to 100 uM
5. Time; 16 hr; 37 °C incubation
6. Reagent; 5 uL; Caspase-Glo 3/7 reagent
7. Time; 1 hr; Room Temperature
8. Detection; Luminescence; Viewlux plate reader
Keywords: caspase 3/7, apoptosis, the BJ cell line, luminescence, NTPHTS, NTPHTS_NCGC, NIEHS, EPA, DSSTox, MLSMR, MLSCN, NIH Roadmap, qHTS, NCGC
For the molecule `COc1c2occc2cc2ccc(=O)oc12`, the outcome was inactive.
`NS(=O)(=O)c1cc(C(=O)O)c(NCc2ccco2)cc1Cl`: the call was inactive.
In the case of `CN(C)c1ccc2nc3ccc(=[N+](C)C)cc-3sc2c1`, the outcome was inactive.
Regarding `CCCc1cc(=O)[nH]c(=S)[nH]1`, the molecule was classed as inactive.
As for `CCCCC(CC)COC(=O)C(C#N)=C(c1ccccc1)c1ccccc1` (stereo not drawn), the entry is “inactive”; as for `Cc1cc(O)c2c(c1)C(=O)c1cc(O)cc(O)c1C2=O`, “inactive”.
For the molecule `c1ccc2[nH]c(-c3cscn3)nc2c1`, the result was inactive.
`CS(=O)(=O)OCCCCOS(C)(=O)=O`: the outcome was inactive.
As for `Cc1ccc(C)c(OCCCC(C)(C)C(=O)O)c1`, the outcome was inactive.
As for `Nc1ccc(S(N)(=O)=O)cc1`, the call was inactive.
As to `COC(=O)[C@H](Cc1ccccc1)NC(=O)[C@@H](N)CC(=O)O` (H-Asp-Phe-OMe), the result was inactive.
Consider `CCc1nc(N)nc(N)c1-c1ccc(Cl)cc1`, for which the result was inactive.
As for `CC(=O)Nc1ccc(O)cc1`, the call was inactive.
